{
  "source": "the OligoGym collection",
  "data": [
    {"biological_target": "C1orf115", "assay": "pooled miR-30 sensor sort-seq; sequence = guide strand", "conditions": "shRNA", "values": [
      {"sequence": "TTTTCTCTTCCAAATATGCTGT", "sensor-assay potency score (higher = more potent)": -0.444},
      {"sequence": "TGACTCTAGTAACATCCTCTTC", "sensor-assay potency score (higher = more potent)": -1.03},
      {"sequence": "TCTAGTAACATCCTCTTCCTCC", "sensor-assay potency score (higher = more potent)": 0.254},
      {"sequence": "TTCTCTTCCAAATATGCTGTGT", "sensor-assay potency score (higher = more potent)": -0.325},
      {"sequence": "TCTGACTCTAGTAACATCCTCT", "sensor-assay potency score (higher = more potent)": 0.697}
    ]},
    {"biological_target": "C1orf131", "assay": "pooled miR-30 sensor sort-seq; sequence = guide strand", "conditions": "shRNA", "values": [
      {"sequence": "TATTTTCTTGATATCAACTGGG", "sensor-assay potency score (higher = more potent)": 0.559},
      {"sequence": "TAAATTACTAGATTCTTGGTTC", "sensor-assay potency score (higher = more potent)": 0.886},
      {"sequence": "TTTAATGTAAACTACTAGCATT", "sensor-assay potency score (higher = more potent)": -0.73},
      {"sequence": "TTGTAATTCACATAACTCTTTT", "sensor-assay potency score (higher = more potent)": -0.919},
      {"sequence": "TTTCTTGATATCAACTGGGCTC", "sensor-assay potency score (higher = more potent)": -0.367},
      {"sequence": "TTCTTTATGATCTTCTTCTGTT", "sensor-assay potency score (higher = more potent)": -0.273},
      {"sequence": "TTTTTCTTGAAAATATCTGTTT", "sensor-assay potency score (higher = more potent)": -0.422},
      {"sequence": "TTATGATCTTCTTCTGTTCTGT", "sensor-assay potency score (higher = more potent)": -0.0808},
      {"sequence": "TAACCCGTGATACCAAACCGGT", "sensor-assay potency score (higher = more potent)": -1.37},
      {"sequence": "TTTGGATTTCCTGTCCTCCTGT", "sensor-assay potency score (higher = more potent)": 0.0328},
      {"sequence": "TTGAATTTTCCAACCTGTCCAA", "sensor-assay potency score (higher = more potent)": 0.318},
      {"sequence": "TTCTGTACCTCCAAAGTCGTAA", "sensor-assay potency score (higher = more potent)": -0.764}
    ]},
    {"biological_target": "C1orf168", "assay": "pooled miR-30 sensor sort-seq; sequence = guide strand", "conditions": "shRNA", "values": [
      {"sequence": "TTCTAGGAGAGAAACTTTCTGA", "sensor-assay potency score (higher = more potent)": -0.177},
      {"sequence": "TTTGTTTCCAGCTTTTTCCTGG", "sensor-assay potency score (higher = more potent)": 0.241},
      {"sequence": "TATTAGAAGCAAACTAACCATC", "sensor-assay potency score (higher = more potent)": -0.751},
      {"sequence": "TAGAAGCAAACTAACCATCTGC", "sensor-assay potency score (higher = more potent)": 0.515},
      {"sequence": "TTTCACATTCTCTTGAACTGAC", "sensor-assay potency score (higher = more potent)": 0.742},
      {"sequence": "TTGACATGTAAACTGAAACTGA", "sensor-assay potency score (higher = more potent)": -0.315},
      {"sequence": "TAGACATTGAAAGATAACCTTT", "sensor-assay potency score (higher = more potent)": -0.653},
      {"sequence": "TTTCTTGAAGAATTGCTGCAGT", "sensor-assay potency score (higher = more potent)": 0.0759},
      {"sequence": "TTCTCTTGAACTGACAGTGAAG", "sensor-assay potency score (higher = more potent)": -0.905},
      {"sequence": "TATCACTAGATTTTGTTCGGTG", "sensor-assay potency score (higher = more potent)": 0.284},
      {"sequence": "TTGATGACAATAATCTCTTTGT", "sensor-assay potency score (higher = more potent)": -0.247},
      {"sequence": "TTTCTGATTCTTCAGCACCGTT", "sensor-assay potency score (higher = more potent)": -1.25}
    ]},
    {"biological_target": "C1orf61", "assay": "pooled miR-30 sensor sort-seq; sequence = guide strand", "conditions": "shRNA", "values": [
      {"sequence": "TTCTTCTTTTTGGTCTCCCAAC", "sensor-assay potency score (higher = more potent)": -1.55},
      {"sequence": "TCTATCGTCCACACGGAGGAAG", "sensor-assay potency score (higher = more potent)": -0.948},
      {"sequence": "TCGGGGACTTGAGAGGTCCTGA", "sensor-assay potency score (higher = more potent)": -0.479},
      {"sequence": "TTCTTTTTGGTCTCCCAACTTA", "sensor-assay potency score (higher = more potent)": -0.917},
      {"sequence": "TATAGCCATATAGATCTTGGTT", "sensor-assay potency score (higher = more potent)": -1.16},
      {"sequence": "AACCAGATGAAGTACATTCTTC", "sensor-assay potency score (higher = more potent)": -0.97},
      {"sequence": "TTGAGAGGTCCTGAGTGGCAGG", "sensor-assay potency score (higher = more potent)": -0.741},
      {"sequence": "AAGATCATGGAATTTCTCCTGA", "sensor-assay potency score (higher = more potent)": 0.708},
      {"sequence": "TTTGGTCTCCCAACTTAGCCAT", "sensor-assay potency score (higher = more potent)": -0.53},
      {"sequence": "TTGTGCTGCCTGGAGGACGAGG", "sensor-assay potency score (higher = more potent)": -1.4},
      {"sequence": "TATAGATCTTGGTTAGACATGG", "sensor-assay potency score (higher = more potent)": -0.143}
    ]}
  ]
}
